Most compounds without a hit are left out; they make up all but 11% or so of the library.
AmpC no deterg: AmpC beta-lactamase inhibition without detergent; P00811; Potency, µM (series often up to 57.1 µM), for inactives: at the highest dose activity change, negative = inhibition, most hits filed as inhibitors; AID 485341; AmpC nitrocefin hydrolysis, absorbance 480 nm, 0.0001% Triton; 0.52% of 330,000 active;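 further: plate controls were no compound for no effect and no enzyme for full effect; nearly all actives have a fitted effect of over 20% in size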
Target sequence (P00811 whole entry, looked up): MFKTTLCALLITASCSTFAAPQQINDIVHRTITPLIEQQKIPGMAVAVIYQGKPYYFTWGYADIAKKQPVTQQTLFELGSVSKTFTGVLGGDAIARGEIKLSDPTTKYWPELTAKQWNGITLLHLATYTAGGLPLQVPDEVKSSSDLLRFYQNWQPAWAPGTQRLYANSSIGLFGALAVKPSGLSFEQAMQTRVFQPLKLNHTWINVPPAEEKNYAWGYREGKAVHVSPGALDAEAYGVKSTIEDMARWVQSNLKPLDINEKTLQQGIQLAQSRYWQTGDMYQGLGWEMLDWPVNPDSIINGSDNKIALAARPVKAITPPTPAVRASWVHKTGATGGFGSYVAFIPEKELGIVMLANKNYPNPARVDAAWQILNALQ
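20 mM phosphate pH 7.0 + 0.01% (detergent screen) or 0.0001% Triton X-100; 5.3 nM AmpC reagent; cpd preinc 15 min RT; nitrocefin (800 uM stock) to start; A480 q20 s × 4 min; Activity was normalised to no-enzyme and no-compound control wells.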
Pf growth 48h: inhibits P. falciparum growth in the first generation, 48 h; P. falciparum luciferase growth in erythrocytes, 48 h; Potency, µM (titrated, usually from 28.7 µM), for the others: top-dose activity change, negative = inhibition, usual class: inhibitors; 5.9% of 310,000 active
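Compounds are pin-transferred into medium, infected erythrocytes (2% hematocrit, 0.1% parasitemia final) are added, and plates sit one parasite generation at 37 C in 5% CO2. Detection reagent is then added and luminescence measured.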
HCV inh: blocks hepatitis C virus. 3.4% of 340,000 active. AID 651820. Huh7.5.1 HCVcc-Cre infection, luciferase reporter, 44 h. Potency, µM (doses to about 41.8 µM), for inactives: at the top dose activity change, negative = inhibition, hits mostly inhibitors
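Infectious HCV cell culture screen: compound-treated cells (1,000/well, pre-plated 4 h) are infected with HCVcc-Cre at roughly 0.5 moi and grown 44 h. Infection is quantified by luciferase signal after 15 min substrate incubation at room temperature.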
Pf growth 96h: inhibits malaria parasite growth, 96 h; P. falciparum luciferase reporter growth, 96 h; 6.9% of 320,000 active; Potency, µM (series often up to 28.7 µM), inactives show at the top dose activity change, negative = inhibition, usual class: inhibitors; AID 504834
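Two-generation exposure (96 h) targets delayed-death phenotype. Reporter parasites carrying integrated firefly luciferase, in red cells at 2% hematocrit and 0.05% parasitemia final, kept at 37 C, 5% CO2; luminescence loss indicates inhibition.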
AmpC detergent: blocks E. coli AmpC beta-lactamase in detergent assay; P00811; AmpC hydrolysis of nitrocefin, absorbance 480 nm, 0.01% Triton; Potency, µM (titrated, usually from 114 µM), inactives show top-dose activity change, negative = inhibition, actives largely listed as inhibitors; 0.041% of 370,000 active; AID 485294;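 further: 0% = no-compound wells and -100% = no-enzyme wells; nearly all actives have a fitted effect of over 25% in size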
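AmpC (5.3 nM in the dispensed reagent) in 20 mM phosphate pH 7.0 with 0.01% (detergent screen) or 0.0001% Triton X-100 was preincubated with compounds for 15 min at room temperature. Nitrocefin was then added from an 800 uM solution, and hydrolysis was followed at 480 nm.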
AMA1-RON2 inh: inhibitors of Plasmodium falciparum AMA1-RON2 interaction; AlphaScreen AMA1-biotinylated RON2 peptide binding; Potency, µM (top dose mostly 58.2 µM), for inactives: at the highest dose activity change, negative = inhibition, hits mostly inhibitors; 0.2% of 360,000 active; AID 720542;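 further: 0% = vehicle wells and -100% = peptide control; nearly all actives have a fitted effect of over 45% in size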
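AMA1 (3D7) with his tag at 25 nM final met compounds first, then biotinylated RON2 peptide at 25 nM; detection used donor plus acceptor beads, 10 µg/mL apiece, read by AlphaScreen after 30 min at room temperature.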
Numbers without * were called inactive; [ ] = dose if it differs, or a comment. The call rests on the fitted dose curve; in most records, active means well fitted curve in the direction sought with a large enough effect; inconclusive means small, poorly fitted or top-dose-only effect, or another doubt; inactive means no such curve, though single readings can be large; an effect the other way counts as inactive or inconclusive. Unless noted, on the % scale 0 is the no-effect control and ±100 the full control effect; potency means the concentration at half of the fitted maximal effect.

`Cc1cc(=O)oc2c(C)c(OC(C)C(=O)Nc3ccc(N4CCC(C)CC4)cc3)ccc12` (stereo not drawn) gave AmpC no deterg -4%, Pf growth 48h 7.4µM*, HCV inh inconclusive, Pf growth 96h 3.3µM*, AmpC detergent 4% and AMA1-RON2 inh 9%.
For Cc1ccc([N+](=O)[O-])cc1N/C=C/C(=O)c1ccco1 the results were AmpC no deterg -10%, Pf growth 48h 32%, HCV inh 6.3µM*, Pf growth 96h 64%, AmpC detergent 11% and AMA1-RON2 inh -7%.
For O=c1cc(-c2ccc(O)cc2)oc2c(-c3c(O)cc(O)c4c(=O)cc(-c5ccc(O)cc5)oc34)c(O)cc(O)c12 the results were AmpC no deterg -41%, HCV inh 19% and AMA1-RON2 inh -11%.
`CCC(C(=O)Nc1cc(Cl)ccc1OC)c1ccccc1` (stereo not drawn) gave AmpC no deterg -17%, Pf growth 48h -17%, HCV inh inconclusive, Pf growth 96h -2%, AmpC detergent -7% and AMA1-RON2 inh 36%.
`CCOc1cc(N2CCOCC2)c(OCC)cc1NC(=O)Cc1ccccc1` gave AmpC no deterg 60%, Pf growth 48h inconclusive, HCV inh 1%, Pf growth 96h inconclusive, AmpC detergent 1% and AMA1-RON2 inh -19%.
O=C(C[n+]1cc(-c2ccc(Br)cc2)n2c1CCCCC2)c1ccccc1 was read as AmpC no deterg -7%[11.4 µM], Pf growth 48h 1.7µM*, HCV inh -1%, Pf growth 96h inconclusive, AmpC detergent 3% and AMA1-RON2 inh -2%.
Screening COc1cccc(NC(=O)Cn2c(=O)n(CCCCC(=O)NCc3ccccc3Cl)c(=O)c3ccccc32)c1 returned AmpC detergent 23%.
`CCOc1cc(CNCCCN2CCOCC2)cc(Cl)c1OCC(=O)NC(C)(C)C` gave AmpC no deterg 37%, Pf growth 48h inconclusive, HCV inh 11µM*, Pf growth 96h 225%, AmpC detergent 4% and AMA1-RON2 inh -11%.
`COc1ccc(OC)c(CCNC(=O)C(C)n2nc(C)c3c(C)n(-c4ccccc4)nc3c2=O)c1` (stereo not drawn) gave AmpC no deterg 29%, Pf growth 48h -19%, HCV inh inconclusive, Pf growth 96h 12µM*, AmpC detergent -2% and AMA1-RON2 inh 11%.
`CCCc1cc(=O)oc2cc(C)cc(OCC(=O)NCc3ccncc3)c12` gave AmpC no deterg 26%, Pf growth 48h 9.3µM*, HCV inh -10%, Pf growth 96h 8.3µM*, AmpC detergent 1% and AMA1-RON2 inh -12%.
For CCc1nc(NCCN2CCOCC2)c2oc3ccccc3c2n1 the results were AmpC no deterg -2%, HCV inh 5%, Pf growth 96h inconclusive, AmpC detergent -5% and AMA1-RON2 inh -2%.
Screening COc1ccc(CCNC(=O)CSc2ncc3c(n2)-c2cc(Cl)ccc2N(Cc2ccccc2)S3(=O)=O)cc1OC returned AmpC detergent 0%.
`Cc1c(CC(=O)N2CCCCC2)c(=O)oc2c(C)c3occ(C(C)(C)C)c3cc12` gave AmpC detergent 21%.
Screening CC(C)CNS(=O)(=O)c1ccc(CCC(=O)Nc2ccc3c(c2)OCCO3)cc1 returned AmpC no deterg -28%, Pf growth 48h 12µM*, HCV inh 5%, Pf growth 96h 226%, AmpC detergent 2% and AMA1-RON2 inh -2%.
c1ccc2c(c1)[nH]c1c(N3CCSCC3)ncnc12 was read as AmpC no deterg -2%, Pf growth 48h 0%, HCV inh 13µM*, Pf growth 96h 8%, AmpC detergent 0% and AMA1-RON2 inh -4%.
For O=C1S/C(=C\c2ccc(N3CCOCC3)o2)C(=O)N1c1ccccc1 the results were AmpC no deterg 14%, Pf growth 48h -16%, HCV inh 32µM*, Pf growth 96h 55%, AmpC detergent 2% and AMA1-RON2 inh 64%.
`CCOc1ccccc1NC(=O)C1Cc2ccccc2CN1S(C)(=O)=O` (stereo not drawn) gave AmpC no deterg 16%, Pf growth 48h inconclusive, HCV inh 18%, Pf growth 96h 12µM*, AmpC detergent 0% and AMA1-RON2 inh -1%.
For COc1ccc(-c2nn(C)c3sc(C(=O)N4CCN(c5cc(Cl)ccc5C)CC4)cc23)cc1OC the results were AmpC detergent -1%.
For Cn1c2ccccc2c2cnn(CC(=O)NCCCN3CCCCC3)c(=O)c21 the results were AmpC detergent 18%.
For CCOC(=O)C1CCCN(S(=O)(=O)c2ccc(C)cc2)C1 (stereo not drawn) the results were AmpC no deterg -7%, Pf growth 48h -12%, HCV inh 15%, Pf growth 96h 33%, AmpC detergent -4% and AMA1-RON2 inh -1%.
`Cc1ccc(-c2csc(NC(=O)c3cccc(S(=O)(=O)N4CCN(C)CC4)c3)n2)cc1` gave AmpC no deterg -12%, Pf growth 48h 10%, HCV inh inconclusive, Pf growth 96h 7.4µM*, AmpC detergent inconclusive and AMA1-RON2 inh -15%.
Screening COc1ccc([C@H]2[C@H](C(=O)OC(C)(C)C)N3N=Cc4ccccc4C3C23C(=O)c2ccccc2C3=O)cc1OC (stereo partly drawn) returned AmpC no deterg 17%, Pf growth 48h 10µM*, HCV inh inconclusive, Pf growth 96h 9.3µM*, AmpC detergent -3% and AMA1-RON2 inh -25%.
Screening N#CC(C#N)=Cc1ccc(O)c(O)c1 returned AmpC no deterg -19%, Pf growth 48h inconclusive, HCV inh -3%, Pf growth 96h inconclusive, AmpC detergent inconclusive and AMA1-RON2 inh 71%.
`COc1ccc2cc(CCNC(=O)c3ccc(S(=O)(=O)N4CCCC4)cc3)c(=O)[nH]c2c1` gave AmpC no deterg -18%, Pf growth 48h 13µM*, Pf growth 96h 5.9µM*, AmpC detergent 3% and AMA1-RON2 inh 5%.
CN1C(=O)Cc2cc(S(=O)(=O)CCC(=O)N3CCN(c4cccc(Cl)c4)CC3)ccc21 was read as AmpC detergent 1%.

Screening results deposited in PubChem by National Center for Advancing Translational Sciences (NCATS).
